Assay results: the supplement of paper PMC11732987, “Enantioselective OTUD7B fragment discovery through chemoproteomics screening and high-throughput optimisation” (Communications Chemistry, 2025)

Assays:
Test in all cases: log2 ratio of Biotin-Ahx-Ub-VS probe labelling (fragment/DMSO); higher = less target engagement (more negative = stronger competition), active = hit call of the paper (q ≤ 0.05, log2 ratio ≤ -1)
Conditions in all cases: compound concentration: 200 uM; treatment time: 3 h
[1] = target: T1, USP42 (UniProt Q9H9J4)
T1 sequence (whole entry): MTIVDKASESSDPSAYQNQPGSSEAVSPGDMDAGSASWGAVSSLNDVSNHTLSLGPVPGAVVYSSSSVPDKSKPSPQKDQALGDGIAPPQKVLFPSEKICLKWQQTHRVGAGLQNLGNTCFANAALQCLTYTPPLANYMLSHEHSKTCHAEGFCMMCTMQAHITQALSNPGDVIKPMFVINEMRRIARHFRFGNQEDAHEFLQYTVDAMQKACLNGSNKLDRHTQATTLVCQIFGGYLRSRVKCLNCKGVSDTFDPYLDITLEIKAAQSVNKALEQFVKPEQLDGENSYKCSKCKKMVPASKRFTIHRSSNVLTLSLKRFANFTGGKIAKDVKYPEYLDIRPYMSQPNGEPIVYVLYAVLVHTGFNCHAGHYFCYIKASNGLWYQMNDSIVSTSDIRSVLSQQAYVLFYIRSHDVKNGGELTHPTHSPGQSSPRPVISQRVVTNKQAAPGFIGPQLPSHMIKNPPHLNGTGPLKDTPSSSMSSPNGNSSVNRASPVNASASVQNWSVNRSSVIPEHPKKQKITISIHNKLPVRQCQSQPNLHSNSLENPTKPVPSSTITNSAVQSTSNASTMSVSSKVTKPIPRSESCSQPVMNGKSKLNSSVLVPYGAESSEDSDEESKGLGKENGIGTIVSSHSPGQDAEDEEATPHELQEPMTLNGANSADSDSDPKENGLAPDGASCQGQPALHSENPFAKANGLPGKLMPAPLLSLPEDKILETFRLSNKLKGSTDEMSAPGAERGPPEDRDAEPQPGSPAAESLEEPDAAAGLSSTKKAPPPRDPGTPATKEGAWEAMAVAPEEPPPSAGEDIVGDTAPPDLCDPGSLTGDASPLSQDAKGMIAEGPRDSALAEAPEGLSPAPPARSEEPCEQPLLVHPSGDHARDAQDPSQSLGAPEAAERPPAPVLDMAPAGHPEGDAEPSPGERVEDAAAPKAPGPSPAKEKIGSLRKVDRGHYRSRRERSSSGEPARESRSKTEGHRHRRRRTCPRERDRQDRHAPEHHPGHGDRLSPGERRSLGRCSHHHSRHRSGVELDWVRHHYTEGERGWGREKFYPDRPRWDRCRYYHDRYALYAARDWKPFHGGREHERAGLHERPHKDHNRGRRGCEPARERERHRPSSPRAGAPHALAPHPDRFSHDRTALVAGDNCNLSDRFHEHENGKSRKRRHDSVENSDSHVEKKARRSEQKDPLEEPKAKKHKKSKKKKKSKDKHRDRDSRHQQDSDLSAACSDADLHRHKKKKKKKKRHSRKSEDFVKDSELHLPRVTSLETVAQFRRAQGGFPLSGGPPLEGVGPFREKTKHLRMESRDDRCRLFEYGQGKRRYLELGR
Procedure, shortened: (§1)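 In triplicate, 495 µg of HEK293T lysate per sample was incubated with fragment at 200 µM or vehicle for 3 h. Biotin-Ahx-Ub-VS was then added to 0.5 µM final for 1 h, and labelled DUBs were captured with NeutrAvidin, digested with LysC and trypsin, and measured by diaPASEF LC-MS/MS. Data are average log2 fragment/vehicle ratios by unpaired t-test from global-median-normalised Spectronaut label-free quantities, restricted to proteins with ≥2 unique peptides.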

[2] = target: USP46 (UniProt P62068)
Procedure, shortened: as §1

[3] = target: T2, USP47 (UniProt Q96K76)
T2 sequence (whole entry): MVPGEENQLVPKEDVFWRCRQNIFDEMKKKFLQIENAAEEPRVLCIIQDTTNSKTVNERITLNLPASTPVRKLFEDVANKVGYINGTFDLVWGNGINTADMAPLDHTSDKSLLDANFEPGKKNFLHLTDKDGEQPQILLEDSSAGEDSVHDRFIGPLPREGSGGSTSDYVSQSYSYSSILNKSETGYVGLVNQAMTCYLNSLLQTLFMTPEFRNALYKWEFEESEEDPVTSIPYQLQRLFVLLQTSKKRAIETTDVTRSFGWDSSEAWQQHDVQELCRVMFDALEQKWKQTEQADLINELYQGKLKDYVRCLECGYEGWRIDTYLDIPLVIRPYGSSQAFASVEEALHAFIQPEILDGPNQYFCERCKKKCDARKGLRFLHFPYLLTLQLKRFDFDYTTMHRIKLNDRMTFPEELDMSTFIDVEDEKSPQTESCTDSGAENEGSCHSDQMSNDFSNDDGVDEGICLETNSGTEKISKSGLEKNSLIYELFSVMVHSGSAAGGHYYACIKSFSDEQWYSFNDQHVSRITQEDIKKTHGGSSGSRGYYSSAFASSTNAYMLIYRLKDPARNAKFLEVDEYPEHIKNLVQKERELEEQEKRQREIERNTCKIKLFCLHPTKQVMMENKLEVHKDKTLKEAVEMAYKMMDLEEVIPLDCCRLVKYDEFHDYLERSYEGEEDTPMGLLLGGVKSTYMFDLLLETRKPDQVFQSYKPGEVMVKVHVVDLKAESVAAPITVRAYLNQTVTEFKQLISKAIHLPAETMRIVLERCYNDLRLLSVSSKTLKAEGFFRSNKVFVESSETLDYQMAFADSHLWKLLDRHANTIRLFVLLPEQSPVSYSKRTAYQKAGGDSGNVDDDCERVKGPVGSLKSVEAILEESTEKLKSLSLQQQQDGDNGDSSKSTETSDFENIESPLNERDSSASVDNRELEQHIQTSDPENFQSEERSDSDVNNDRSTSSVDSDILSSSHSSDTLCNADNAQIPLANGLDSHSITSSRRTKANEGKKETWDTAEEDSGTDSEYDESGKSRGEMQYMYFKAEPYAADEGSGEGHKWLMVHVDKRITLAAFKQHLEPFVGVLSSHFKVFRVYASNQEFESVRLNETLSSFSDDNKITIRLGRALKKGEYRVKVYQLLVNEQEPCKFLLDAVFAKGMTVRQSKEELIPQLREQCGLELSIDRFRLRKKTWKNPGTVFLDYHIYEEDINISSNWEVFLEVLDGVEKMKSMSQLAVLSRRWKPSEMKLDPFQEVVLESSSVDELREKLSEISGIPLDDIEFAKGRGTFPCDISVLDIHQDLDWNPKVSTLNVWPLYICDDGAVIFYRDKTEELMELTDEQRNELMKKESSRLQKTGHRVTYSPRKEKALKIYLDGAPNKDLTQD
Procedure, shortened: as §1

[4] = target: T3, USP48 (UniProt Q86UV5)
T3 sequence (whole entry): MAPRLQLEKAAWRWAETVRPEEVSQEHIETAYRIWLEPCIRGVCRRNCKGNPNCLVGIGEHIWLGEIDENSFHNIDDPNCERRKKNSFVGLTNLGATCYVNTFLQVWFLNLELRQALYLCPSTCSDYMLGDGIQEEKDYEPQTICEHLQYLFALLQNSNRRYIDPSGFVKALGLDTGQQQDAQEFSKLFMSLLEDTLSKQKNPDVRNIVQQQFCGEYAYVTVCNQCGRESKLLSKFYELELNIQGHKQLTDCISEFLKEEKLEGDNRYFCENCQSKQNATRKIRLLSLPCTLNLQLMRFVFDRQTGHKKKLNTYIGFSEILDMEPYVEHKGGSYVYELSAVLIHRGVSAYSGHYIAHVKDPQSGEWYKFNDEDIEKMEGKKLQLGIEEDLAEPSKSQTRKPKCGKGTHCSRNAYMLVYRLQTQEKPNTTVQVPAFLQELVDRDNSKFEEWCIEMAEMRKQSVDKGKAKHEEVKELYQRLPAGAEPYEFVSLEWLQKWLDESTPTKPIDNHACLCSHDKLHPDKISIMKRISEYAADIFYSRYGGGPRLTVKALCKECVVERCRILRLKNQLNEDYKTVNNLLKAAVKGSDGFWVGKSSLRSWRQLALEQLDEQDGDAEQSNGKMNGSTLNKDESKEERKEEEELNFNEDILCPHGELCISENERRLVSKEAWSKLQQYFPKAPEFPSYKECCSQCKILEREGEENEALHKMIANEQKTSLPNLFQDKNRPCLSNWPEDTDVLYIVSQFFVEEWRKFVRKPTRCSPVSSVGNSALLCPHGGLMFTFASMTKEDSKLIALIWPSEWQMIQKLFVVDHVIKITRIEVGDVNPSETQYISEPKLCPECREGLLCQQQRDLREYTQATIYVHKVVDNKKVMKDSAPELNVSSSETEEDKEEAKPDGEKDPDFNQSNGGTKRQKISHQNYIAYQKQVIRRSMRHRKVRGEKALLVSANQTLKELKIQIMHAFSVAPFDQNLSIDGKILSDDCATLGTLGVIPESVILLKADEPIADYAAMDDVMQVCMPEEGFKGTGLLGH
Procedure, shortened: as §1

[5] = target: T4, USP5 (UniProt P45974)
T4 sequence (whole entry): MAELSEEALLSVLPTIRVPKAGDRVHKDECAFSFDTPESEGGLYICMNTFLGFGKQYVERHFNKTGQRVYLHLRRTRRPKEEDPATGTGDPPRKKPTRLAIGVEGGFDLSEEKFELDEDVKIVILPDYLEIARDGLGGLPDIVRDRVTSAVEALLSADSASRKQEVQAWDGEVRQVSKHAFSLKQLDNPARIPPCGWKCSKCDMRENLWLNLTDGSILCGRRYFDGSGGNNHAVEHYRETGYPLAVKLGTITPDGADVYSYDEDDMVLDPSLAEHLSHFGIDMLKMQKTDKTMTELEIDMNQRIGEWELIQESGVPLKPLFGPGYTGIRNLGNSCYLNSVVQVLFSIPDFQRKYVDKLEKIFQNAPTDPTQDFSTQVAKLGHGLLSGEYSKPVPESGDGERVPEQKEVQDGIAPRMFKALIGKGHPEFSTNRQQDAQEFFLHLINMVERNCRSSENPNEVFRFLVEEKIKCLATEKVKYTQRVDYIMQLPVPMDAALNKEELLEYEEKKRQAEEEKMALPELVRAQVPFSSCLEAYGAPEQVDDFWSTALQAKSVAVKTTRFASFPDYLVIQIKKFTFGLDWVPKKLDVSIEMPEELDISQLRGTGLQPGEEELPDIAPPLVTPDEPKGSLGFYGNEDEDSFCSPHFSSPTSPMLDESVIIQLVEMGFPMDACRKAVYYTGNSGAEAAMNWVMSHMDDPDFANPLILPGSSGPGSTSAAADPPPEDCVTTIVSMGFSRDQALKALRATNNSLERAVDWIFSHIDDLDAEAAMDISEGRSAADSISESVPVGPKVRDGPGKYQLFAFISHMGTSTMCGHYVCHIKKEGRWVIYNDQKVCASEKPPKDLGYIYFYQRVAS
Procedure, shortened: as §1

[6] = target: USP54 (UniProt Q70EL1)
Procedure, shortened: as §1

[7] = target: USP7 (UniProt Q93009)
Procedure, shortened: as §1

[8] = target: T5, USP8 (UniProt P40818)
T5 sequence (whole entry): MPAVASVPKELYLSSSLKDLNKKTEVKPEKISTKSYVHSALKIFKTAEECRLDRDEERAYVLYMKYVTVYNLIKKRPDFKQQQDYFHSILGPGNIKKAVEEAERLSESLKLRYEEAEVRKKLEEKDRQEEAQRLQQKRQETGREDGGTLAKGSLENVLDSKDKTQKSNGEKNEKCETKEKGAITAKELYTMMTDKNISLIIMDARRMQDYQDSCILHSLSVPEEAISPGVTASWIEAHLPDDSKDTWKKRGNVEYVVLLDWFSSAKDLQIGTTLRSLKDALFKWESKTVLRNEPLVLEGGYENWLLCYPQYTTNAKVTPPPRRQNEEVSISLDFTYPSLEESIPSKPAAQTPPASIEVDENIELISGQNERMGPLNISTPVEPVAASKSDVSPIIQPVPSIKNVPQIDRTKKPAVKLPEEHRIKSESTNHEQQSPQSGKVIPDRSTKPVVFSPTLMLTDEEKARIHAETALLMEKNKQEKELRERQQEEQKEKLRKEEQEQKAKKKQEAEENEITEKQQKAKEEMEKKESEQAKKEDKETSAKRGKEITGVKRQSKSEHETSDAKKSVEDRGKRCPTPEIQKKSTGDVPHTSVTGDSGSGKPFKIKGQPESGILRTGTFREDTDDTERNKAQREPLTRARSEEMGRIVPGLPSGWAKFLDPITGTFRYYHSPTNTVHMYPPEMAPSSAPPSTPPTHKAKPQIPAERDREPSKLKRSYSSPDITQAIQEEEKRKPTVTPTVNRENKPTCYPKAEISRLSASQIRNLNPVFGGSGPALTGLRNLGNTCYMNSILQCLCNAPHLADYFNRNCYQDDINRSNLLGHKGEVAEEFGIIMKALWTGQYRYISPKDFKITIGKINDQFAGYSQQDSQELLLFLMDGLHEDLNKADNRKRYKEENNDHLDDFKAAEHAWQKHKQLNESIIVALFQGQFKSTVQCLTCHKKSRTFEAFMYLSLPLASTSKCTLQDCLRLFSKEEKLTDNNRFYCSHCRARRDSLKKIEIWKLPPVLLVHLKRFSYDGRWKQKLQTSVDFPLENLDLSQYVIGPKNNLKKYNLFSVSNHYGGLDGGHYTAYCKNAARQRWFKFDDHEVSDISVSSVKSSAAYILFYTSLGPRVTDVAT
Procedure, shortened: as §1

Measured: log2 ratio of Biotin-Ahx-Ub-VS probe labelling

USP46, sequence (P62068 whole entry): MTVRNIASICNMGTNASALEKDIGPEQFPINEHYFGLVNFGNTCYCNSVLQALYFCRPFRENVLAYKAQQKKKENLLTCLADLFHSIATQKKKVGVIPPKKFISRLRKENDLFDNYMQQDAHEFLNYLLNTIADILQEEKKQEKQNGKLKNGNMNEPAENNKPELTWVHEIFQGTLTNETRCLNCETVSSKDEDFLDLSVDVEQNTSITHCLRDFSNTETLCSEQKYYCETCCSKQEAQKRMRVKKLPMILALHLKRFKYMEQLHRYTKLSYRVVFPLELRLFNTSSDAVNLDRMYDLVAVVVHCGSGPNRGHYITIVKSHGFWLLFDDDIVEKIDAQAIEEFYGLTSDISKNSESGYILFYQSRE
USP7, sequence (Q93009 whole entry, looked up): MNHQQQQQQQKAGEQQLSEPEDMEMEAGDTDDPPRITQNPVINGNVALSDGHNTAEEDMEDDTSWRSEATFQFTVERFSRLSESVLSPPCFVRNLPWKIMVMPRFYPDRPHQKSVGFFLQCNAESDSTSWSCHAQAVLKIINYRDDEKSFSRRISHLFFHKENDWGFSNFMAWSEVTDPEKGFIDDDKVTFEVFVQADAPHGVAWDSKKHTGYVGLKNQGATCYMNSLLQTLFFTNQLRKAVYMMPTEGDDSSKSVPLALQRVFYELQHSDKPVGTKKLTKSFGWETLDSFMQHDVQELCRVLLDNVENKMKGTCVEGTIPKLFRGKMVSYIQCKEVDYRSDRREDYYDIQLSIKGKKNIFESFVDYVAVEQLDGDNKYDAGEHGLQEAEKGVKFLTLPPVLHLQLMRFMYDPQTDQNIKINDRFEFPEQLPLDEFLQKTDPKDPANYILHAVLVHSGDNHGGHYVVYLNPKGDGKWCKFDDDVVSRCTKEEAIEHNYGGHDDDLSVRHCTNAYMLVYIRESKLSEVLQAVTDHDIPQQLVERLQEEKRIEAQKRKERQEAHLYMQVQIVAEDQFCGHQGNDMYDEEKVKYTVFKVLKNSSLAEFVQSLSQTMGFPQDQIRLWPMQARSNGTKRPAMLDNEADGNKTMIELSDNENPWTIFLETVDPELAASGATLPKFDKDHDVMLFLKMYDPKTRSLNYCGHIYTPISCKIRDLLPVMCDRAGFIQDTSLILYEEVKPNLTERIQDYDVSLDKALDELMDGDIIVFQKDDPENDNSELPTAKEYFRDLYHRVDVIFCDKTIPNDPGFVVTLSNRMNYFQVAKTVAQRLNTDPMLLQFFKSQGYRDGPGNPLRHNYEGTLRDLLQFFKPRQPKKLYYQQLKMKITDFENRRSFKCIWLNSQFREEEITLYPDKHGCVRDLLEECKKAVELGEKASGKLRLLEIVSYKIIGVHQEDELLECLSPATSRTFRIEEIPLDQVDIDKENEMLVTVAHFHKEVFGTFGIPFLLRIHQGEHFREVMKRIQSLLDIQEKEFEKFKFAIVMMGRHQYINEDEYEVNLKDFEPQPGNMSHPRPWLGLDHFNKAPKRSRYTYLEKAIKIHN
USP54, sequence (Q70EL1 whole entry): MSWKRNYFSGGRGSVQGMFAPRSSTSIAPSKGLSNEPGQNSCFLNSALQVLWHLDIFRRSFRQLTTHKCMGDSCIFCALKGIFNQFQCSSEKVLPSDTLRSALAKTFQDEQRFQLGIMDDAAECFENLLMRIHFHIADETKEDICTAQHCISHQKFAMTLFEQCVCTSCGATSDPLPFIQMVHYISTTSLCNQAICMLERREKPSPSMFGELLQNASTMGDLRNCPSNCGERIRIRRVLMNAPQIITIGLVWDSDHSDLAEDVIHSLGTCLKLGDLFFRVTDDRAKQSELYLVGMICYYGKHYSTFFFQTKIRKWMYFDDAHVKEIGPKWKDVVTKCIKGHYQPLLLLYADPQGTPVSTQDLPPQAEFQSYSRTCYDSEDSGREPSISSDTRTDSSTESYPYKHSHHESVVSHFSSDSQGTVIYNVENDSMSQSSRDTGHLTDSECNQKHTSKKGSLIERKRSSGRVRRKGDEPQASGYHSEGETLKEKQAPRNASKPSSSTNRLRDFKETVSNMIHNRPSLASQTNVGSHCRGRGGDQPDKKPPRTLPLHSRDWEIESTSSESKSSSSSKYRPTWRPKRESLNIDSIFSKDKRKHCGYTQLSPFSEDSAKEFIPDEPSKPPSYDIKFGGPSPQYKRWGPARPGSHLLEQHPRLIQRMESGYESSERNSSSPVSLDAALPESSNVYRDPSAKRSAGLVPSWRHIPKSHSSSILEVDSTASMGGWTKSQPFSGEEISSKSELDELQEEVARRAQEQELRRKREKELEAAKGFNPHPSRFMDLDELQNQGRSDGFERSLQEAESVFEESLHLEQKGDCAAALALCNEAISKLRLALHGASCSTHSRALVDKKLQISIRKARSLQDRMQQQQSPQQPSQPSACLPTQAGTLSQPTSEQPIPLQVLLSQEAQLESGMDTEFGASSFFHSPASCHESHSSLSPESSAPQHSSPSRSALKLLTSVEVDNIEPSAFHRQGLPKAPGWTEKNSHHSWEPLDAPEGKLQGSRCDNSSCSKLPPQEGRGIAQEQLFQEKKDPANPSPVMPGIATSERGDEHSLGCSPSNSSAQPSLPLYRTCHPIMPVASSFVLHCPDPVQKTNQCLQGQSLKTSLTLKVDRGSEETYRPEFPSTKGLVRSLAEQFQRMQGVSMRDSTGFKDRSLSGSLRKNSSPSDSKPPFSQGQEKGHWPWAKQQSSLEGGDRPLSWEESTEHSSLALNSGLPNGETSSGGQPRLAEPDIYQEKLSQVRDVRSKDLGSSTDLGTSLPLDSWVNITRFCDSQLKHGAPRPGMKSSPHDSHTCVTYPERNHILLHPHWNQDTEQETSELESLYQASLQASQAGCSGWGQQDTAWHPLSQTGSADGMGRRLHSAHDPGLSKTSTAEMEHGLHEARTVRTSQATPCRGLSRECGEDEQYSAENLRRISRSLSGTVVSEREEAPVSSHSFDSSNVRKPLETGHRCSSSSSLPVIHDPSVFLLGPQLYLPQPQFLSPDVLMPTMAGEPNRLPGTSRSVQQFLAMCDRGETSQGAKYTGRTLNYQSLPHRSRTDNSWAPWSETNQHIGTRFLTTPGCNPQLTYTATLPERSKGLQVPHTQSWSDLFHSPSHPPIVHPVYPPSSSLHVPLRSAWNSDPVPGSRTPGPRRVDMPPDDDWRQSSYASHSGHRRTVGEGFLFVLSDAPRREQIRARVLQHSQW

O=C(CCl)N1CCOC2(CCC2)CC1
inactive: [1] -0.307 | [2] 0.0174 | [3] -0.785 | [4] -0.374 | [5] 0.235 | [6] -0.505 | [7] -0.145 | [8] -0.275
